Whole data set: some 9,900 sequences, median “r (bound/input frequency ratio)” near 0.7, cut for the highest 2% near 6.5. The entries come from a sample that favours the highest values as a whole.
B1: ENSMUSG00000004113.146|Cacna1b|6:10;184:188;241:245;249:253 (ssRNA)
RNA: GGGAGUUCUACAGUCCGACGAUCGCUUCGAUAUCCGCAUGCUACACAUCAUACUAGAGAUGCGCUCAAGGGCCUGCCUUUCACCUACACUGUCACCAUAACAGGGACCAAAUCUGGAGGAUGUCCUUGCUGUUGAUUCUGGUUUUCAGUCACAACACUUUCACUGUUUGUCAUUUCUAUGUAGUUGAUCUAGAAAAAGCAGAAAUCAAAACAGGAAAGGAAAUGUUACACAAACUUUAAAAAAAAAGUCAACAUGUAGGAAGGUCUCCAUUUUGCAUUGUUUCACACACUUCAUACCAAUGUUCUCUUGCGGUCGCACUAGUGUGGAAUUCUCGGGUGUCAAGG
B2: ENSMUSG00000031028.47|Tub (ssRNA)
RNA: GGGAGUUCUACAGUCCGACGAUCGCUUCGAUAUCCGCAUGCUACUGAAGCAGGGGGGACAGCAAAUGGGUAUGACAGGAGAAGAAUAUUUCUGUGCCCCAAGGUCAACACACAUGCCCAGUCCUGGGUCAGUCCCCUGCUGCAGUGGUGUUAUCACACCGGAAAGCCUCUUCACCUGGAGGUACAGAGGGAGAGGAAGCACAAGCCUGGCUGCUGUGGCUCAGCCAUCCACUCAGCCUACGAGUCAGAGACAGUGGGUGUCCCGGGAAGCAGGGGUACAGUGAGUGUGUGUGUAUGUACAGGGCUCUUGCGGUCGCACUAGUGUGGAAUUCUCGGGUGUCAAGG
B3: ENSMUSG00000043670.69|Diras1 (ssRNA)
RNA: GGGAGUUCUACAGUCCGACGAUCGCUUCGAUAUCCGCAUGCUACCAUUCUAUCUGCACCCCACAACCACACACUGGAGGUUUGAUCCCUGUGGAUCUGAAAACAGGGACCUGGCUAAGGAACUGCUCAUCCCAGUCAGGCCCAGAGAGGUUACCUUGCCUCUCCAUCUCUGUCCCUGUGUGCCCAGCCAUGCCCACUGUCCCUGUCCCUCACAUUCUAUCACUGUGACCUCUGGGGAGUGCCCAUUGACCUCAUCUUCCUUCACUAAUAUCUUAUUUCUUUCACCUGAUCCUGUCCUUUCCCCCUCUUGCGGUCGCACUAGUGUGGAAUUCUCGGGUGUCAAGG
B4: ENSMUSG00000004113.290|Cacna1b (ssRNA)
RNA: GGGAGUUCUACAGUCCGACGAUCGCUUCGAUAUCCGCAUGCUACAGGAAGGUGUUCAGUGUGCACAGAUAGCUGGGAGGCCACGAGAGAAAGGUUGCACACAGACAGGCAGGCACUCCUUGGUGUGGUCUCUCUGUUUUGAAACUUCUGAUGACUUCUUGGUGGCUUGUUGUCUUCUACCCCAUGUUUCUCACAGGAUCUGUGUGUGUGUGUGUGUGUGUGUGUGUGUGUGUGUGUGUGUGUGUUAGCAUGUGUGUAUUAGCGUGUGUGAGUGUGUGAGCAUGCACGAGUCAUAGGAGAUGCACUCUUGCGGUCGCACUAGUGUGGAAUUCUCGGGUGUCAAGG
B5: ENSMUSG00000004113.295|Cacna1b (ssRNA)
RNA: GGGAGUUCUACAGUCCGACGAUCGCUUCGAUAUCCGCAUGCUAGGGAGGCCACGAGAGAAAGGUUGCACACAGACAGGCAGGCACUCCUUGGUGUGGUCUCUCUGUUUUGAAACUUCUGAUGACUUCUUGGUGGCUUGUUGUCUUCUACCCCAUGUUUCUCACAGGAUCUGUGUGUGUGUGUGUGUGUGUGUGUGUGUGUGUGUGUGUGUGUGUUAGCAUGUGUGUAUUAGCGUGUGUGAGUGUGUGAGCAUGCACGAGUCAUAGGAGAUGCAGGUGUAUGUGUGUGGUGUGCAUAUGUGUAUCUCUUGCGGUCGCACUAGUGUGGAAUUCUCGGGUGUCAAGG
B6: ENSMUSG00000004113.291|Cacna1b (ssRNA)
RNA: GGGAGUUCUACAGUCCGACGAUCGCUUCGAUAUCCGCAUGCUAGGUGUUCAGUGUGCACAGAUAGCUGGGAGGCCACGAGAGAAAGGUUGCACACAGACAGGCAGGCACUCCUUGGUGUGGUCUCUCUGUUUUGAAACUUCUGAUGACUUCUUGGUGGCUUGUUGUCUUCUACCCCAUGUUUCUCACAGGAUCUGUGUGUGUGUGUGUGUGUGUGUGUGUGUGUGUGUGUGUGUGUGUUAGCAUGUGUGUAUUAGCGUGUGUGAGUGUGUGAGCAUGCACGAGUCAUAGGAGAUGCAGGUGUACUCUUGCGGUCGCACUAGUGUGGAAUUCUCGGGUGUCAAGG
B7: ENSMUSG00000004113.293|Cacna1b (ssRNA)
RNA: GGGAGUUCUACAGUCCGACGAUCGCUUCGAUAUCCGCAUGCUAGCACAGAUAGCUGGGAGGCCACGAGAGAAAGGUUGCACACAGACAGGCAGGCACUCCUUGGUGUGGUCUCUCUGUUUUGAAACUUCUGAUGACUUCUUGGUGGCUUGUUGUCUUCUACCCCAUGUUUCUCACAGGAUCUGUGUGUGUGUGUGUGUGUGUGUGUGUGUGUGUGUGUGUGUGUGUUAGCAUGUGUGUAUUAGCGUGUGUGAGUGUGUGAGCAUGCACGAGUCAUAGGAGAUGCAGGUGUAUGUGUGUGGUGUCUCUUGCGGUCGCACUAGUGUGGAAUUCUCGGGUGUCAAGG
B8: ENSMUSG00000004113.305|Cacna1b (ssRNA)
RNA: GGGAGUUCUACAGUCCGACGAUCGCUUCGAUAUCCGCAUGCUAUGUUUUGAAACUUCUGAUGACUUCUUGGUGGCUUGUUGUCUUCUACCCCAUGUUUCUCACAGGAUCUGUGUGUGUGUGUGUGUGUGUGUGUGUGUGUGUGUGUGUGUGUGUUAGCAUGUGUGUAUUAGCGUGUGUGAGUGUGUGAGCAUGCACGAGUCAUAGGAGAUGCAGGUGUAUGUGUGUGGUGUGCAUAUGUGUAUGUGUGUGUGUGUGUGUGUGUGUGUAGGUGUGUUCAGCAAGUGGCUAUUGUCAACCAUAGGCUCUUGCGGUCGCACUAGUGUGGAAUUCUCGGGUGUCAAGG
B9: ENSMUSG00000004113.303|Cacna1b (ssRNA)
RNA: GGGAGUUCUACAGUCCGACGAUCGCUUCGAUAUCCGCAUGCUAGUGUGGUCUCUCUGUUUUGAAACUUCUGAUGACUUCUUGGUGGCUUGUUGUCUUCUACCCCAUGUUUCUCACAGGAUCUGUGUGUGUGUGUGUGUGUGUGUGUGUGUGUGUGUGUGUGUGUGUUAGCAUGUGUGUAUUAGCGUGUGUGAGUGUGUGAGCAUGCACGAGUCAUAGGAGAUGCAGGUGUAUGUGUGUGGUGUGCAUAUGUGUAUGUGUGUGUGUGUGUGUGUGUGUGUAGGUGUGUUCAGCAAGUGGCUAUUCUCUUGCGGUCGCACUAGUGUGGAAUUCUCGGGUGUCAAGG
B10: ENSMUSG00000004113.302|Cacna1b (ssRNA)
RNA: GGGAGUUCUACAGUCCGACGAUCGCUUCGAUAUCCGCAUGCUAUCCUUGGUGUGGUCUCUCUGUUUUGAAACUUCUGAUGACUUCUUGGUGGCUUGUUGUCUUCUACCCCAUGUUUCUCACAGGAUCUGUGUGUGUGUGUGUGUGUGUGUGUGUGUGUGUGUGUGUGUGUGUUAGCAUGUGUGUAUUAGCGUGUGUGAGUGUGUGAGCAUGCACGAGUCAUAGGAGAUGCAGGUGUAUGUGUGUGGUGUGCAUAUGUGUAUGUGUGUGUGUGUGUGUGUGUGUGUAGGUGUGUUCAGCAAGUGCUCUUGCGGUCGCACUAGUGUGGAAUUCUCGGGUGUCAAGG
B11: ENSMUSG00000004113.294|Cacna1b (ssRNA)
RNA: GGGAGUUCUACAGUCCGACGAUCGCUUCGAUAUCCGCAUGCUAAUAGCUGGGAGGCCACGAGAGAAAGGUUGCACACAGACAGGCAGGCACUCCUUGGUGUGGUCUCUCUGUUUUGAAACUUCUGAUGACUUCUUGGUGGCUUGUUGUCUUCUACCCCAUGUUUCUCACAGGAUCUGUGUGUGUGUGUGUGUGUGUGUGUGUGUGUGUGUGUGUGUGUGUUAGCAUGUGUGUAUUAGCGUGUGUGAGUGUGUGAGCAUGCACGAGUCAUAGGAGAUGCAGGUGUAUGUGUGUGGUGUGCAUAUCUCUUGCGGUCGCACUAGUGUGGAAUUCUCGGGUGUCAAGG
B12: ENSMUSG00000004113.292|Cacna1b (ssRNA)
RNA: GGGAGUUCUACAGUCCGACGAUCGCUUCGAUAUCCGCAUGCUACAGUGUGCACAGAUAGCUGGGAGGCCACGAGAGAAAGGUUGCACACAGACAGGCAGGCACUCCUUGGUGUGGUCUCUCUGUUUUGAAACUUCUGAUGACUUCUUGGUGGCUUGUUGUCUUCUACCCCAUGUUUCUCACAGGAUCUGUGUGUGUGUGUGUGUGUGUGUGUGUGUGUGUGUGUGUGUGUGUUAGCAUGUGUGUAUUAGCGUGUGUGAGUGUGUGAGCAUGCACGAGUCAUAGGAGAUGCAGGUGUAUGUGUGCUCUUGCGGUCGCACUAGUGUGGAAUUCUCGGGUGUCAAGG

What follows are binders tested against TDP-43 (Homo sapiens, UniProt Q13148 1-414) (assay: RNA Bind-n-Seq with designed 260-mer pool; 25 mM Tris-HCl, 150 mM KCl, 3 mM MgCl2, BSA (printed 500 mg/mL), 20 units/mL SUPERase IN; pH not stated; 500 nM RNA pool, 1 h, 4 C; TDP-43 5, 50, 500 nM; high values mean tight binding). Conditions: protein: recombinant; tags: SBP (GST cleaved off with PreScission; pGEX-GST-SBP).
Sequence of TDP-43 (Q13148 whole entry): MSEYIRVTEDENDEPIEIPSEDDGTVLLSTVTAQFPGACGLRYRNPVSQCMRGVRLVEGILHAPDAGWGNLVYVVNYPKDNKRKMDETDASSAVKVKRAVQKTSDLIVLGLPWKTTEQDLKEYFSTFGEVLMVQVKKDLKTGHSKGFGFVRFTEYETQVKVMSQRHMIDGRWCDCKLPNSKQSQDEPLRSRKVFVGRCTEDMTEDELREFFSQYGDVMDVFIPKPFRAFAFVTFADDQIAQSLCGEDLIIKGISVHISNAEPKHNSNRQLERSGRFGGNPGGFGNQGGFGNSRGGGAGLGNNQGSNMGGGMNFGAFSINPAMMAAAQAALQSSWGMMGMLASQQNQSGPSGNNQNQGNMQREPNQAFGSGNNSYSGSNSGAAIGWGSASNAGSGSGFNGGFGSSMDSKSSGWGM
Method in brief: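 Duplicate measurements used two independent batches of recombinant SBP-tagged TDP-43, which was captured on streptavidin beads at 5, 50 or 500 nM. The beads were incubated with 500 nM of an in vitro-transcribed 260-nt 3′ UTR oligo pool for 1 h at 4 °C in 25 mM Tris-HCl, 150 mM KCl, 3 mM MgCl2, BSA and SUPERase IN. After washing, biotin elution, reverse transcription, PCR amplification and sequencing, binding was expressed as R: each oligo's normalized read abundance in the bound sample over its abundance in input.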

Binder	binding signal
B1	0.13 R (bound/input frequency ratio)
B2	2.21 R (bound/input frequency ratio)
B3	2.12 R (bound/input frequency ratio)
B4	5.7 R (bound/input frequency ratio)
B5	5.7 R (bound/input frequency ratio)
B6	5.2 R (bound/input frequency ratio)
B7	5.22 R (bound/input frequency ratio)
B8	4.07 R (bound/input frequency ratio)
B9	5.04 R (bound/input frequency ratio)
B10	8.59 R (bound/input frequency ratio)
B11	6.88 R (bound/input frequency ratio)
B12	6.93 R (bound/input frequency ratio)

Reference: article PMC12864922, “TDP-43 directly inhibits mRNA accumulation in neurites through modulation of mRNA stability”
